Screen size: about 290,000 compounds; about 3,300 (1.1%) were called active. The sample holds actives, similar compounds and a random draw of the others, so the mix is not that of the screen. Values without a mark were called inactive. No stated cut-off is given here; in the data, active means binding response below about 67% or above about 130%; inconclusive means no clear call, values can overlap the other calls; inactive means in between.

This test deals with Mitogen-activated protein kinase kinase kinase 2 (Homo sapiens) (UniProt Q9Y2U5). Description: modulators of MEK5 binding to wildtype MEKK2, primary screen, biochemical, multiplex bead flow cytometry, Alexa488-MEK5 (AID 1531). The note with it: Alexa488-MEK5 binding to MEKK2 WT, at 10 µM, actives lie on both sides.
Take `COCOc1cc(O)c(C(=O)/C=C/c2ccc(OCOC)c(OCOC)c2)c(OCOC)c1`: the binding response (% of control) is 111%.
Take `COc1ccccc1NC(=O)CN(c1ccccc1OC)S(=O)(=O)c1ccccc1`: the binding response (% of control) was 99%.
In the case of `CC(C(=O)N1CCN(c2ccccc2F)CC1)c1ccc([N+](=O)[O-])cc1` (stereo not drawn), the binding response (% of control) was 111%.
Turning to `C(=N\N1CCN(c2ccccn2)CC1)/C1=C(N2CCOCC2)C(=C/c2ccccc2)/CC1`, the binding response (% of control) is 104%.
Consider `Cc1onc(-c2ccccc2Cl)c1C(=O)NCCn1ccc2ccccc21`, for which the binding response (% of control) is 98%.
Consider `CCCc1cc(=S)n2c([nH]c3ccccc32)c1C#N`, for which the binding response (% of control) is -3% [inhibitor] (active).
Turning to `O=C(Nc1cccc(-c2cccc(Cl)c2)c1)C1CCN(C2CCC2)CC1`, the binding response (% of control) was 151% (active).
For `COc1ccc(N2CCN(C(=O)C3CCN(C(=O)c4ccccc4Cl)CC3)CC2)cc1`, the binding response (% of control) was 97%.
Turning to `COc1cccc(CC2(CO)CCN(Cc3cnc(-c4cccc(C)c4)nc3)CC2)c1`, the binding response (% of control) is 98%.
Consider `COC(=O)CN1C(=O)[C@H]2[C@@H](/C=C/c3ccccc3)N3C(=O)CN(CC4CC4)C(=O)[C@@]3(Cc3ccccc3)[C@H]2C1=O`, for which the binding response (% of control) is 104%.
For `CCOC(=O)c1c(-c2ccccc2)csc1NC(=S)NC(=O)c1ccccc1`, the binding response (% of control) is 13% [inhibitor] (active).
Next, `NC(N)=N/N=C/c1ccc(Cl)c([N+](=O)[O-])c1`: 109%.
For `COc1ccc(CCNC(=O)C2CCCN(S(=O)(=O)c3ccc(OC)cc3)C2)cc1` (stereo not drawn) the value was 94%.
Turning to `CN1C(=O)/C(=C\c2ccc(-c3ccccc3)o2)SC1=S`, the binding response (% of control) is 14% [inhibitor] (active).
As to `O=S(=O)(NCC1CC1)c1ccc(F)c(Cl)c1`, the binding response (% of control) is 97%.
For `Cc1ccc(CN(N=Nc2nonc2N)c2nonc2N)c(C)c1` the value was 92%.
In the case of `COc1ccc(CNC(=O)C(C)NCc2ccccc2Cl)cc1` (stereo not drawn), the binding response (% of control) is 103%.
With `C[n+]1cc(-c2ccccc2)oc1-c1ccccc1`, the binding response (% of control) was 100%.
Take `COc1cc(CC(=O)N2CCC(n3nccc3NC(=O)C3CC3)CC2)cc(OC)c1OC`: the binding response (% of control) was 103%.
As to `O=C(O)c1ccccc1-c1ccccc1C(=O)NCCc1ccccc1`, the binding response (% of control) is 100%.
For `CN(CC(=O)O)S(=O)(=O)c1ccc2oc3ccccc3c2c1` the value was 110%.
As for `COc1cccc(NC(=O)N2C3CCCC2CC(NC(C)=O)C3)c1` (stereo not drawn), the binding response (% of control) was 109%.
Take `Cc1cccc(N2CCN(C(=O)COCc3cc(-c4ccc5c(c4)OCO5)on3)CC2)c1C`: the binding response (% of control) is 100%.
On to `CC(C)(C)NC(=O)Cn1cnc([N+](=O)[O-])n1`, for which the binding response (% of control) is 2% [inhibitor] (active).
With `CCc1ccc(N(CC(=O)Nc2sc3c(c2C(=O)OC)CCCC3)S(C)(=O)=O)cc1`, the binding response (% of control) is 93%.
As to `CC(C)c1ccc(C(=O)NCCCc2ccccc2)cc1`, the binding response (% of control) was 2% [inhibitor] (active).
For the compound `CN(Cc1ccccc1)C(=O)COc1ccccc1`, the binding response (% of control) is 106%.
With `O=C(COc1ccc(Cl)cc1)Nc1ccc2c(c1)OCO2`, the binding response (% of control) was 100%.
For `Cc1ccc2c(C)c(C(=O)N3CCN(c4ccncc4)CC3)oc2c1C` the value was 159% (active); for `CCC1CCCCN1CCCNC(=O)c1cc2c(Cl)nc3ccccc3c2s1` (stereo not drawn), 173% (active); for `Cc1cccc(OCC(O)CN2CCN(S(=O)(=O)c3ccc(C)cc3C)CC2)c1` (stereo not drawn), 95%.
In the case of `O=C(NCC1CCCCC1)c1cc(S(=O)(=O)N2CCCCC2)ccc1N1CCOCC1`, the binding response (% of control) is 4% [inhibitor] (active).
Consider `CN(C)Cc1c(O)ccc2c(=O)c(-c3ccccc3Cl)coc12`, for which the binding response (% of control) is 112%.
As for `CCn1c(-c2cc(OC)ccc2OC)csc1=Nc1c(C)n(C)n(-c2ccccc2)c1=O`, the binding response (% of control) is 107%.
As to `CCCc1cc(=O)[nH]c(SCC(=O)N2C(C)CCCC2C)n1` (stereo not drawn), the binding response (% of control) was 113%.
Take `Cc1ccc(OCc2nc3ccccc3n2C)cc1`: the binding response (% of control) was 103%.
For `Cc1ccc(CSCC2Nc3ccc(C(=O)N4CCN(c5ccc(F)cc5)CC4)cc3NC2=O)cc1` (stereo not drawn) the value was 94%.
Take `O=C(CCl)NNc1nc(-c2ccccc2)c2cc(Cl)ccc2n1`: the binding response (% of control) is 102%.
Turning to `CC(NS(=O)(=O)c1ccc(Cl)cc1)C(=O)Nc1ccc2c(c1)OCCO2` (stereo not drawn), the binding response (% of control) is 97%.
As to `Cc1ccc(C)c(NS(=O)(=O)c2c(C)[nH]c(C)c2C(=O)N2CCCCC2)c1`, the binding response (% of control) is 103%.
`Cc1onc(-c2ccccc2Cl)c1C(=O)OCC(=O)c1ccccc1`: the binding response (% of control) was -2% [inhibitor] (active).
Consider `COc1ccc(C2NC(=O)C(=O)/C2=C(\O)c2ccc(Cl)cc2)cc1OC` (stereo not drawn), for which the binding response (% of control) was 109%.
`C=CCNc1nc(N)c([N+](=O)[O-])c(NC2CCCCC2)n1`: the binding response (% of control) was 100%.
Take `C#CCOc1ccc(/C=C2/C(=O)ON=C2C)cc1OCC`: the binding response (% of control) is 107%.
For `COC(=O)CN1C(=O)[C@H]2[C@@H](/C=C/c3ccccc3)N3C(=O)CN(Cc4ccccc4)C(=O)[C@@]3(Cc3ccccc3)[C@H]2C1=O` the value was 95%; for `CCN1/C(=C\c2ccc3ccccc3[n+]2CC)Sc2cc(C)ccc21`, 20% [inhibitor] (active).
Regarding `Cc1cccc(N(C(=O)c2csnn2)C(C(=O)NCc2ccccc2)c2ccncc2)c1` (stereo not drawn), the binding response (% of control) is 102%.
For `Cc1ccc(NC(=S)N(CCN2CCCCC2)Cc2ccco2)cc1C`, the binding response (% of control) is 97%.
With `Cc1cc(C)c(NC(=O)c2oc3ccccc3c2COc2ccccc2)c(C)c1`, the binding response (% of control) was 100%.
Consider `Cc1cc(OCC(=O)Nc2c(C)n(C)n(-c3ccccc3)c2=O)ccc1[N+](=O)[O-]`, for which the binding response (% of control) was 97%.
For `Nc1cc(N)nc(SCc2cccc(F)c2)n1` the value was 104%; for `O=C(NCc1ccccn1)c1cc(Br)ccc1Cl`, 106%.
In the case of `O=C1N[C@H](Cc2ccccc2)C(=O)N[C@H]1Cc1cn(S(=O)(=O)c2ccccc2)c2ccccc12`, the binding response (% of control) is 102%.
Consider `CCN1/C(=C/C(=S)Nc2ccccc2)Sc2ccccc21`, for which the binding response (% of control) is 87%.
`Cc1ccc2c(c1)N(CC(=O)NCCc1ccc(Cl)cc1)C(=O)c1cccnc1O2`: the binding response (% of control) is 98%.
Turning to `COc1ccc(-c2csc3ncnc(N4CCN(S(=O)(=O)c5ccccc5C#N)CC4)c23)cc1`, the binding response (% of control) was 107%.
With `COc1ccc(CC(=O)Nc2cc(S(=O)(=O)N3CCCCC3)ccc2N2CCN(C)CC2)cc1`, the binding response (% of control) was 103%.
For `CN1CCN(CCNC(=O)Nc2ccc([N+](=O)[O-])cc2)CC1`, the binding response (% of control) is 105%.

The record behind these values is PubChem BioAssay AID1531 (NMMLSC, 2009).
